For one compound, Potency results are on record in PubChem BioAssay AID2585 (National Center for Advancing Translational Sciences (NCATS), 2010).

This experiment addresses RecQ-like DNA helicase BLM (Homo sapiens) (UniProt P54132). The experiment is described as follows: qHTS Confirmation Assay for Inhibitors of Bloom's syndrome helicase (BLM). Also: nearly all actives have a fitted effect of over 45% in size. Particulars: BLM DNA unwinding, fluorescence quenching, biochemical. From the text:
Survival of cells and the faithful propagation of the genome depend on elaborate mechanisms of detecting and repairing DNA damage. Treatment of advanced cancer relies on radiation therapy or chemotherapy, which kill cancer cells by causing extensive DNA damage. It is often found, that cancer cells develop resistance to therapy through enhanced activity of DNA repair functions; this has led to an increased interest in developing drugs that interfere with DNA repair, which could sensitize cancer cells to conventional therapy. This validation qHTS assay pertains to human BLM, which is important in resolving abnormal DNA structures formed during replication or homologous recombination. Shutting down the expression of BLM leads to chromosomal instability and higher radiation sensitivity in cultured cells. The validation assay was a fluorescence quenching based kinetic qHTS for BLM Helicase DNA unwinding. The activity was measured as ATP-dependent separation of a 20-bp DNA duplex extended by 30-nt single-stranded tails (forked duplex). The forked DNA substrate was tagged with rhodamine fluorophore (carboxytetramethyl rhodamine, TAMRA) and BHQ-2 (Black Hole Quencher 2) dark quencher. Strand separation results in an increase in the fluorescence of TAMRA (excitation 525 nm, emission 598 nm). […]

Each structure is given as a SMILES string. The list shows a part of the results. Inconclusive results are not listed. Activity calls are given as the source filed them. Calls follow the shape of the dose curve; as a rule, active = well fitted inhibition curve with a large enough effect; inconclusive = small, poorly fitted or top-dose-only effect; inactive = no such curve, though single readings can be large or run the other way.
Potency is read from the fitted curve at half-maximal effect.

Chain of RecQ-like DNA helicase BLM (Homo sapiens) (P54132 whole entry, looked up): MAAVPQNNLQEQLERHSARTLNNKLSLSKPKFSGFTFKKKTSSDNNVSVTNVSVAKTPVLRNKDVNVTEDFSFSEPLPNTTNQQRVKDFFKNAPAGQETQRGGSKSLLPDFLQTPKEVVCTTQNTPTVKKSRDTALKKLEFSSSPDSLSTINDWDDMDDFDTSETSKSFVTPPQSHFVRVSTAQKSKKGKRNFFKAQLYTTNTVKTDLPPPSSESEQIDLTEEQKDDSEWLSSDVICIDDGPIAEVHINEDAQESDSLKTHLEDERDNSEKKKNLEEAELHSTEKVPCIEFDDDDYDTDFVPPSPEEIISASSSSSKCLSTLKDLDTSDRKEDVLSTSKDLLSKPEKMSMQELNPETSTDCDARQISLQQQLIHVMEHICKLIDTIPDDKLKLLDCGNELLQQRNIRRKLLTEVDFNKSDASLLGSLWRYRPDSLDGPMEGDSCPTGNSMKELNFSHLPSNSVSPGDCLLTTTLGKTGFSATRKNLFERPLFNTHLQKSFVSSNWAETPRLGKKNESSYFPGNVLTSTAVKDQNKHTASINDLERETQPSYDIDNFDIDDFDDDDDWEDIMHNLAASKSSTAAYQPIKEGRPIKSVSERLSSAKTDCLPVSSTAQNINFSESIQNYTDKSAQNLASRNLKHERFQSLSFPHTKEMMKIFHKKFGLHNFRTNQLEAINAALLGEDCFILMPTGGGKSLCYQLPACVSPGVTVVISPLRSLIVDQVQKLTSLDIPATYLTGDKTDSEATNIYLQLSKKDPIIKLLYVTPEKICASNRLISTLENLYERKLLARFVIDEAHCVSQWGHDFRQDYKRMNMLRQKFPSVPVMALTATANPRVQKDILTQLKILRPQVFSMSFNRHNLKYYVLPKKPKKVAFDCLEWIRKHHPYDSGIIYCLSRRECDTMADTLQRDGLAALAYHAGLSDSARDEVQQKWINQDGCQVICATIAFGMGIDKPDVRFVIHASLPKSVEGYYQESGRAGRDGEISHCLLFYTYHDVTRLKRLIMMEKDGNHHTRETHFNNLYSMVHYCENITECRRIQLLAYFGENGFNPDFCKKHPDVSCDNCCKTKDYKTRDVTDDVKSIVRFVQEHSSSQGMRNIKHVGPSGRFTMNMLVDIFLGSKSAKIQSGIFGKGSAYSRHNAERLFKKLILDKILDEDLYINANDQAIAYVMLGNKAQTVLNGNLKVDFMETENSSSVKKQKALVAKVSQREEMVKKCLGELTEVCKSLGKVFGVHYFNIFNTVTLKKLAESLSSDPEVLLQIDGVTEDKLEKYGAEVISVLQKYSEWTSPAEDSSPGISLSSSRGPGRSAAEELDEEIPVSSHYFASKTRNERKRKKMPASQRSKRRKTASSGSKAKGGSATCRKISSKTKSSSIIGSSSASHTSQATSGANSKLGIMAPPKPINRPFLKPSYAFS

`O=C(O)c1cc[c]([Sb](=[O])([OH])[OH])cc1[N+](=O)[O-]`: the Potency was 8.57 µM (active).
